Screens as filed in PubChem.
This is a sample that favours compounds with a hit; in the whole collection about 7.4% have one here.
p53 reactivation – restores transcriptional activity of mutant p53; hit rate 0.063% among 320,000; Potency, µM (series often up to 92.2 µM), for inactives: at the highest dose activity change, positive = activation, most hits filed as activators; H1299 p53-A138V BP100-luciferase reporter, luminescence, 24 h; further: % of control where 0% means no effect; nearly all actives have a fitted effect of over 45% in size
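p53-null H1299 cells stably carrying temperature-sensitive p53-A138V and a BP100-luciferase reporter were pinned with compounds (4-point, 1:5 series) and held 24 hrs at 37 deg C. Luminescence was read 10 min after detection reagent.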
NPC1 promoter act – activators of NPC1 promoter. Potency, µM (series often up to 9.22 µM), for inactives: at the highest dose activation, actives largely listed as activators. hit rate 2.4% among 320,000. Huh7 NPC1 promoter luciferase reporter, 24 h. AID 485313; further: % of control where 0% means no effect; nearly all actives have a fitted effect of over 60% in size
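Stably transfected Huh7 (NPC1 promoter→luciferase), 1500 cells/well in Opti-MEM + 10% FBS, 2 h settle, then compound 24 h at 37 °C. Luminescence after 10 min with Amplite reagent.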
FLuc modulator – inhibits or activates purified firefly luciferase, miR-21 counter-screen | P08659 | purified FLuc, Km substrates, luminescence inhibition | Potency, µM (top dose mostly 57.5 µM), for the others: at the highest dose activity change, negative = inhibition, most hits filed as inhibitors | hit rate 6.9% among 360,000 | AID 588342;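 further: plate controls were vehicle for no effect and reference inhibitor for full effect; nearly all actives have a fitted effect of over 55% in size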
Target sequence (P08659 whole entry, looked up): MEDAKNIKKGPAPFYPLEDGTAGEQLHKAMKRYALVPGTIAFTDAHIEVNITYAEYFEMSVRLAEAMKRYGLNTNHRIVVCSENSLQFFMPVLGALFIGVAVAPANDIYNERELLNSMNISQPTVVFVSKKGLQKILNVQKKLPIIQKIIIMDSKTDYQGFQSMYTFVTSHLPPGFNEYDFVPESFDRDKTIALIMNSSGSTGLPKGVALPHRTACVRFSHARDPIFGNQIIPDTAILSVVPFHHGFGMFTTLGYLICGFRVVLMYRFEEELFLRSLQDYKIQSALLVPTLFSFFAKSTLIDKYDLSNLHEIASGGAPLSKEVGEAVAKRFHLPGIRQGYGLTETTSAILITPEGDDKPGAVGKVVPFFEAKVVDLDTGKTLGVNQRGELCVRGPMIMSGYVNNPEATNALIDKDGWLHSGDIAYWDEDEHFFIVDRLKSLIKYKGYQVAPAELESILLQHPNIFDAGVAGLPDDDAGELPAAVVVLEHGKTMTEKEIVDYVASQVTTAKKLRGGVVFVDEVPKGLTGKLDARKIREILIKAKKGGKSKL
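Purified P. pyralis luciferase, 10 nM final, with Km-level 10 uM D-luciferin and 10 uM ATP in 50 mM Tris acetate pH 7.5, 10 mM Mg acetate, 0.01% Tween-20, 0.05% BSA; 6-point qHTS titration about 60 µM downward; luminescence read.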
SMN2 splice up – enhancers of SMN2 splice variant expression; HEK293 SMN2-luciferase splicing reporter, luminescence, 30-36 h; Potency, µM (titrated, usually from 46.1 µM), for the others: at the highest dose activity change, positive = activation, actives largely listed as activators; hit rate 2.8% among 210,000; further: % of control where 0% means no effect; nearly all actives have a fitted effect of over 55% in size
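qHTS luciferase splicing reporter: luminescence rises when SMN2 exon 7 is included in transfected HEK293 cells. Compound exposure lasted 30-36 h at 37C, with 4.5 mM final sodium butyrate as control, followed by a ONE-Glo read.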
Rab9 prom act – activates the Rab9 promoter; Potency, µM (titrated, usually from 9.22 µM), inactives show at the highest dose activation, negative = inhibition, usual class: activators; hit rate 2.8% among 320,000; Huh7 Rab9 promoter-luciferase reporter, luminescence, 24 h; AID 485297; further: % of control where 0% means no effect; nearly all actives have a fitted effect of over 60% in size
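Huh7 reporter line, Rab9 promoter upstream of luciferase. Compound exposure 24 h at 37 °C in reduced-serum medium with 10% FBS. Read-out: luminescence.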
ELG1 genotoxic – inducers of genotoxicity in HEK293T ELG1-luciferase cells; HEK293T ELG1-luciferase reporter, luminescence, 16 h; Potency, µM (highest dose often 46 µM), for the others: at the top dose activity change, positive = activation, most hits filed as activators; hit rate 1.3% among 330,000; AID 504466; further: % of control where 0% means no effect; nearly all actives have a fitted effect of over 60% in size
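Step 1: seed 2,000 HEK293T ELG1-luciferase cells per well. Step 2: add compound or DMSO, incubate 16 hr at 37 °C. Step 3: ONE-Glo, 30 min at room temperature, read luminescence.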
* hit, by the source's call; [ ] = dose if it differs, or a comment. The call rests on the fitted dose curve; in most records, active means well fitted curve in the direction sought with a large enough effect; inconclusive means small, poorly fitted or top-dose-only effect, or another doubt; inactive means no such curve, though single readings can be large; an effect the other way counts as inactive or inconclusive. Potency means the concentration at half of the fitted maximal effect.

For CCOc1ccc(OCC)c(Nc2cc(C)nc3ncnn23)c1 the results were p53 reactivation -7%, NPC1 promoter act -9%, FLuc modulator -1%, SMN2 splice up 11µM*, Rab9 prom act -5% and ELG1 genotoxic 21µM*.
`C=CCOC(=O)C1=C[C@H](C2CC2)[C@@H](CCCO)[C@H](OCC)O1` gave p53 reactivation 1%, NPC1 promoter act -2%, FLuc modulator 3%, Rab9 prom act -5% and ELG1 genotoxic 2%.
Screening O=C(Nc1ccc(S(=O)(=O)Nc2cnc3ccccc3n2)cc1)c1ccc(Br)o1 returned p53 reactivation -6%, NPC1 promoter act 0%, FLuc modulator 17µM*, SMN2 splice up -26%, Rab9 prom act -5% and ELG1 genotoxic -6%.
Screening Cc1cccc(-c2noc(Cc3ccc(Cl)cc3)n2)c1 returned p53 reactivation inconclusive, NPC1 promoter act 28%, FLuc modulator inconclusive, SMN2 splice up inconclusive, Rab9 prom act inconclusive and ELG1 genotoxic 18µM*.
`CCCn1nc(NC(=O)c2ccncc2)c2cc3ccccc3nc21` gave p53 reactivation -11%, NPC1 promoter act 1%, FLuc modulator -13%, Rab9 prom act -13% and ELG1 genotoxic -3%.
For COc1cc(/C=N/Nc2nncn2/N=C/c2ccc(O)c(OC)c2)ccc1O the results were p53 reactivation 14%, NPC1 promoter act inconclusive, FLuc modulator 0.38µM*, SMN2 splice up 25µM*, Rab9 prom act inconclusive and ELG1 genotoxic -7%.
Screening C/C(=N\Nc1ccc([N+](=O)[O-])cc1)c1cccc(N)c1 returned p53 reactivation 9%, NPC1 promoter act inconclusive, FLuc modulator 19µM*, SMN2 splice up inconclusive, Rab9 prom act inconclusive and ELG1 genotoxic 14%.
Screening COc1ccccc1C/C(N)=N/OC(=O)/C=C/c1ccccc1 returned p53 reactivation 4%, NPC1 promoter act -1%, FLuc modulator inconclusive, SMN2 splice up 6%, Rab9 prom act 15% and ELG1 genotoxic 2%.
CC1CCN(c2oc(-c3ccccc3Cl)nc2C#N)CC1 was read as p53 reactivation inconclusive, NPC1 promoter act inconclusive, FLuc modulator 11µM*, Rab9 prom act inconclusive and ELG1 genotoxic inconclusive.
`Cc1ccc(N=Cc2nc(-c3ccco3)oc2O)cc1` gave p53 reactivation inconclusive, NPC1 promoter act 1%, FLuc modulator 4.3µM*, SMN2 splice up 12%, Rab9 prom act 8% and ELG1 genotoxic inconclusive.
For O=C(N/N=C\c1ccco1)Nc1cccc(Cl)c1 the results were p53 reactivation inconclusive, NPC1 promoter act 3.2µM*, FLuc modulator 19µM*, SMN2 splice up 10µM*, Rab9 prom act 2.5µM* and ELG1 genotoxic inconclusive.
Screening COc1ccc2nc(NC(=O)c3cc(S(=O)(=O)N4CCOCC4)ccc3C)sc2c1 returned p53 reactivation 5%, NPC1 promoter act 2%, FLuc modulator 11µM*, SMN2 splice up -49%, Rab9 prom act 1% and ELG1 genotoxic -4%.
COC(=O)c1ccccc1CSc1nsc(/C=C/N(C)C)c1C#N was read as p53 reactivation 2%, NPC1 promoter act 2%, FLuc modulator -11%, Rab9 prom act -5%[1.84 µM] and ELG1 genotoxic -4%.
For Cc1ccc(C2C3=C(CC(C)(C)CC3=O)N(CCN3CCOCC3)C3=C2C(=O)CC(C)(C)C3)cc1 the results were p53 reactivation -2%, NPC1 promoter act -3%, FLuc modulator -9%, SMN2 splice up -8%, Rab9 prom act 3.5µM* and ELG1 genotoxic -2%.
Screening COc1ccc(C(=O)/C=C2/c3ccccc3CC(C)(C)N2C)cc1 returned p53 reactivation 3%, NPC1 promoter act -34%, FLuc modulator 5.4µM*, SMN2 splice up -15%, Rab9 prom act -14% and ELG1 genotoxic 9%.
For Cc1nc2ccccn2c1C(=O)/C=C/c1cccc([N+](=O)[O-])c1 the results were p53 reactivation 16%, NPC1 promoter act -28%, FLuc modulator -5%, SMN2 splice up -69%, Rab9 prom act -43% and ELG1 genotoxic -27%.
For CN(C)C[C@@H](O)c1ccc(Cl)c2ccccc12 the results were SMN2 splice up 0%[9.22 µM].
